# Data: PubChem BioAssay
# Results with a measured potency or affinity are listed apart. Results filed as inconclusive are left out. Values without a mark were called inactive. Calls of active or inactive are those of the source. No rule for the calls is given here.
# Test: NIH:OVCAR-3 ovarian cancer cell cytotoxicity, dose response, PAX8 inhibitor project, plate reader, dry powder samples (AID 743044)
# Conditions: NIH:OVCAR-3 ovarian cancer cell viability; max activity: at 35 µM, hits give low values unless noted; series mostly up to 50 µM
row,Structure (SMILES),max activity
1,C[C@H](CO)N1C[C@H](C)[C@H](CN(C)S(=O)(=O)c2cccs2)OCCCC[C@H](C)Oc2ccc(NC(=O)NC3CCCCC3)cc2C1=O,"9.21% [at 0.26 µM, hits give low values]"
2,Cc1ccc(S(=O)(=O)Nc2ccc3c(c2)C(=O)N([C@@H](C)CO)C[C@H](C)[C@@H](CN(C)Cc2ccc(Cl)c(Cl)c2)OCCCC[C@@H](C)O3)cc1,"-5.1% [at 16 µM, hits give low values]"
3,C[C@@H]1CCCCO[C@@H](CN(C)Cc2ccc(Cl)c(Cl)c2)[C@H](C)CN([C@H](C)CO)C(=O)c2cc(NS(=O)(=O)c3ccc(F)cc3)ccc2O1,-22%

# Test: IOSE-T80 ovarian epithelial cell cytotoxicity, dose response, cytotoxicity control for PAX8 inhibitor project, plate reader, dry powder samples (AID 743045);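 also: 0% = neutral control median and -100% = positive control median; more negative values mean more cell killing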
# Conditions: IOSE-T80 ovarian epithelial cells; series mostly up to 35 µM
row,Structure (SMILES),outcome
1,C[C@@H]1CN([C@@H](C)CO)C(=O)Cc2cc(N(C)C)ccc2O[C@H]1CN(C)Cc1ccc(Oc2ccccc2)cc1,inactive
2,C[C@H](CO)N1C[C@H](C)[C@H](CN(C)Cc2ccc3c(c2)OCO3)Oc2ccc(NC(=O)Nc3cccc4ccccc34)cc2C1=O,inactive
3,COc1ccccc1C#Cc1ccc2c(c1)O[C@H](CN(C)Cc1cccnc1)[C@H](C)CN([C@H](C)CO)S2(=O)=O,inactive
4,C[C@@H]1CCCCO[C@H](CN(C)Cc2ccc(C(F)(F)F)cc2)[C@H](C)CN([C@H](C)CO)C(=O)c2cc(NS(=O)(=O)c3ccc(F)cc3)ccc2O1,inactive
5,CN1c2ccc(-c3ccc(C#N)cc3)cc2[C@@H]2[C@@H](CCN2C(=O)NC2CCCCC2)[C@@H]1CO,inactive
6,Cc1ccc(S(=O)(=O)Nc2ccc3c(c2)C(=O)N([C@@H](C)CO)C[C@H](C)[C@H](CN(C)Cc2ccc(C(F)(F)F)cc2)OCCCC[C@@H](C)O3)cc1,inactive
7,Cc1ccc(S(=O)(=O)N(C)C[C@H]2Oc3ccc(NC(=O)Nc4ccc(C(F)(F)F)cc4)cc3CC(=O)N([C@@H](C)CO)C[C@H]2C)cc1,inactive
8,CCCN(C)C[C@H]1OCCCC[C@@H](C)Oc2ccc(NC(=O)c3ccccc3)cc2C(=O)N([C@H](C)CO)C[C@H]1C,inactive
9,C[C@@H]1CCCCO[C@H](CN(C)Cc2ccc(Cl)c(Cl)c2)[C@@H](C)CN([C@@H](C)CO)C(=O)c2cc(NS(=O)(=O)c3ccc(Cl)cc3)ccc2O1,inactive
10,C[C@@H]1CN([C@H](C)CO)C(=O)c2c(c3ccccc3n2C)-c2ccccc2CO[C@H]1CN(C)C(=O)Nc1cccc(C(F)(F)F)c1,inactive
11,C[C@@H]1CCCCO[C@H](CN(C)Cc2ccc(Cl)c(Cl)c2)[C@H](C)CN([C@@H](C)CO)C(=O)c2cc(NC(=O)Nc3ccc(F)cc3)ccc2O1,inactive
12,C[C@H](CO)N1C[C@H](C)[C@H](CN(C)Cc2ccc(Cl)c(Cl)c2)Oc2c(NS(=O)(=O)c3ccc(Cl)cc3)cccc2C1=O,inactive
13,Cc1ccc(S(=O)(=O)Nc2ccc3c(c2)C(=O)N([C@H](C)CO)C[C@@H](C)[C@H](CN(C)S(=O)(=O)c2ccc(Cl)cc2)OCCCC[C@H](C)O3)cc1,inactive
14,C[C@@H]1CN([C@H](C)CO)C(=O)c2cc(NC(=O)Nc3ccc(C(F)(F)F)cc3)ccc2O[C@@H](C)CCCCO[C@H]1CN(C)C(=O)Nc1ccc(F)cc1,inactive
15,Cc1ccc(S(=O)(=O)Nc2ccc3c(c2)C(=O)N([C@@H](C)CO)C[C@H](C)[C@@H](CN(C)C(=O)Nc2ccc(C(F)(F)F)cc2)OCCCC[C@H](C)O3)cc1,inactive
16,Cc1cccc(-c2ccc([C@H]3[C@H](CO)N4CCCCN(S(=O)(=O)c5ccccc5C)C[C@@H]34)cc2)c1,inactive
17,C[C@@H]1CN([C@H](C)CO)C(=O)c2cc(NC(=O)Nc3ccc(F)cc3)ccc2O[C@@H](C)CCCCO[C@H]1CN(C)Cc1ccc(Cl)c(Cl)c1,inactive
18,O=C(Nc1cccc(F)c1)N1CCCCN2[C@@H](CO)[C@@H](c3ccc(-c4ccncc4)cc3)[C@@H]2C1,inactive
19,C[C@@H]1CCCCO[C@H](CN(C)C)[C@H](C)CN([C@H](C)CO)C(=O)c2cc(NC(=O)Nc3cccc4ccccc34)ccc2O1,inactive
20,C[C@@H]1CN([C@@H](C)CO)C(=O)c2cc(NC(=O)c3ccccc3)ccc2O[C@@H](C)CCCCO[C@H]1CN(C)Cc1ccc(C(F)(F)F)cc1,inactive

row,Structure (SMILES),outcome
1,C[C@@H]1CCCCO[C@H](CN(C)Cc2ccc(C(F)(F)F)cc2)[C@@H](C)CN([C@@H](C)CO)C(=O)c2cc(NS(=O)(=O)c3ccccc3)ccc2O1,inactive
2,O=C(Nc1ccc(C(F)(F)F)cc1)N1C[C@@H]2N[C@H](C1)C2c1ccc(-c2ccccc2)cc1 (some centres not stated),inactive
3,O=C(C[C@@H]1CC[C@H]2[C@@H](COC[C@@H](O)CN2Cc2cccc(C(F)(F)F)c2)O1)NCc1ccc(F)cc1,inactive
4,C[C@@H]1CN([C@H](C)CO)C(=O)c2cc(NC(=O)Nc3ccc(F)cc3)ccc2O[C@@H](C)CCCCO[C@H]1CN(C)C(=O)Nc1ccc(F)cc1,inactive
5,O=S(=O)(c1ccc(F)cc1)N1C[C@H]2[C@@H](c3ccccc31)[C@H](CO)N2Cc1ccccc1Cl,inactive
6,C[C@@H]1CN([C@@H](C)CO)S(=O)(=O)c2ccc(C#C[C@@H](C)O)cc2O[C@@H]1CN(C)Cc1ccc(-c2ccccc2)cc1,inactive
7,C[C@H]1CN([C@@H](C)CO)C(=O)CCCn2nncc2CO[C@@H]1CN(C)C(=O)Nc1ccc(-c2cccs2)cc1,inactive
8,Cc1ccc(S(=O)(=O)Nc2cccc3c2O[C@@H](CN(C)C(=O)Nc2ccc(C(F)(F)F)cc2)[C@@H](C)CN([C@H](C)CO)C3=O)cc1,inactive
9,COc1ccc(CN2[C@H](CO)[C@H]3c4ccccc4NC[C@H]32)cc1,inactive
10,CCCN1[C@H](C(=O)N2CCOCC2)[C@@H](CO)[C@@H]2Cn3c(ccc(/C=C/c4ccccc4)c3=O)[C@@H]21,inactive
11,O=C(C[C@@H]1C[C@H]2c3cc(NC(=O)C4CCOCC4)ccc3O[C@H]2[C@H](CO)O1)NCc1ccc(Oc2ccccc2)cc1,inactive
12,C[C@@H]1CN([C@H](C)CO)C(=O)c2cc(NC(=O)c3ccncc3)ccc2O[C@@H](C)CCCCO[C@H]1CN(C)Cc1ccc(C(F)(F)F)cc1,inactive
13,Cc1cccc(-c2ccc([C@H]3[C@@H](CO)N4CCCCN(S(=O)(=O)c5cccc(C)c5)C[C@@H]34)cc2)c1,inactive
14,C[C@@H]1CN([C@H](C)CO)C(=O)c2cc(NS(=O)(=O)c3ccc(F)cc3)ccc2O[C@@H]1CN(C)Cc1ccc(C(F)(F)F)cc1,inactive
15,C[C@@H]1CN([C@H](C)CO)C(=O)c2c(c3ccccc3n2C)-c2ccccc2CO[C@@H]1CN(C)S(=O)(=O)c1ccc(C(F)(F)F)cc1,inactive
16,C[C@@H]1CCCCO[C@@H](CN(C)S(=O)(=O)c2ccc(Cl)cc2)[C@H](C)CN([C@@H](C)CO)C(=O)c2cc(NS(=O)(=O)c3ccc(Cl)cc3)ccc2O1,inactive
17,C[C@H](CO)N1C[C@H](C)[C@H](CN(C)S(=O)(=O)c2cccs2)OCCCC[C@H](C)Oc2ccc(NC(=O)NC3CCCCC3)cc2C1=O,inactive
18,Cc1ccc(S(=O)(=O)Nc2ccc3c(c2)C(=O)N([C@@H](C)CO)C[C@H](C)[C@@H](CN(C)Cc2ccc(Cl)c(Cl)c2)OCCCC[C@@H](C)O3)cc1,inactive
19,C[C@@H]1CCCCO[C@@H](CN(C)Cc2ccc(Cl)c(Cl)c2)[C@H](C)CN([C@H](C)CO)C(=O)c2cc(NS(=O)(=O)c3ccc(F)cc3)ccc2O1,inactive
